LMNA splice mod = qHTS Assay for Modulators of Lamin A Splicing; Potency, µM (series often up to 46.1 µM), most hits filed as inhibitors; HeLa LMNA splicing GFP/RFP minigene ratio, 48 h; actives 0.01% (n = 200,000); active means well fitted inhibition curve with a large enough effect in the signal ratio, with a control signal flat, not every such curve was filed as active; inconclusive means small, poorly fitted or top-dose-only effect, or effect the other way, or a change in a side signal; the % refers to the signal ratio
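Read-out is the ratio of GFP to DsRed2 object intensity, acquired by 488 nm laser-scanning cytometry on HeLa lamin A-EGFP minigene reporter cells. Compound incubation 48 hrs at 37 °C in Opti-MEM with 2% FBS; DMSO 0.5% final.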
Luc counter = Counterscreen for Luciferase (Kinase-Glo TM) Inhibition. Potency, µM (titrated, usually from 38.3 µM), usual class: inhibitors. Luciferin 4-monooxygenase (Photuris pensylvanica), Q27757. Kinase-Glo luciferase, ATP luminescence, 8 min. AID 1379, 2008. actives 0.28% (n = 200,000); further: nearly all actives have a fitted effect of over 60% in size
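Substrate mix (final 50 mM imidazole pH 7.2, 50 mM KCl, 7 mM MgCl2, 10 uM ATP, 0.01% Tween 20, 0.05% BSA) plus pin-tool compound, then Kinase-Glo detection mix; 8 min ambient, luminescence read.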
HttQ103 aggreg = qHTS Multiplex Assay to Identify Dual Action Probes in a Cell Model of Huntington: Aggregate Formation (GFP) | actives 1.1% (n = 220,000) | AID 1688, 2009 | Potency, µM (titrated, usually from 46.1 µM), actives largely listed as inhibitors | PC12 HttQ103-GFP aggregates, Acumen cytometry, 40 h; further: nearly all actives have a fitted effect of over 60% in size
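PC12 cells stably carrying ecdysone-inducible HTT exon 1 Q103–GFP were induced with tebufenozide (100 nM final) and treated with library compounds in titration. GFP aggregates in lysates were counted by laser scanning cytometry.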
ALDH1A1 inh = qHTS Assay for Inhibitors of Aldehyde Dehydrogenase 1 (ALDH1A1). Purified ALDH1A1, NADH fluorescence, propionaldehyde substrate. AID 1030, 2008. actives 7.3% (n = 220,000). Aldehyde dehydrogenase 1A1 (Homo sapiens), P00352. Potency, µM (highest dose often 75.3 µM), hits mostly inhibitors; active means well fitted inhibition curve with a large enough effect, not every such curve was filed as active; inconclusive means small, poorly fitted or top-dose-only effect, or another doubt; inactive means no such curve, though single readings can be large or run the other way
Target sequence (P00352 whole entry, looked up): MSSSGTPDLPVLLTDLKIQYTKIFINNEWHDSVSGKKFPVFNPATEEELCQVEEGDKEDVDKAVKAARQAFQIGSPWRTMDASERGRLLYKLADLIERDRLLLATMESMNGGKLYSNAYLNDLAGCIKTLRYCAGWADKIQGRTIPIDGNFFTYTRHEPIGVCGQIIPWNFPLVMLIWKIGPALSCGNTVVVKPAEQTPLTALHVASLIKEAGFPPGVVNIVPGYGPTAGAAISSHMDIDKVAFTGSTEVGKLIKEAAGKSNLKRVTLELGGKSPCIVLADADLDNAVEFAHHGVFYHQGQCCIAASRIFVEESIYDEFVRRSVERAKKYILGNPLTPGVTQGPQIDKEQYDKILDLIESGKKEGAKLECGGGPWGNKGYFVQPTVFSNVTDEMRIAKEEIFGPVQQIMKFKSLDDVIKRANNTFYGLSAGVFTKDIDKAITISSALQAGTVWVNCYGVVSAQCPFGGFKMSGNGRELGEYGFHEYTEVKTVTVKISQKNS
HTT cytoprotect = qHTS Multiplex Assay to Identify Dual Action Probes in a Cell Model of Huntington: Cytoprotection (ATP); PC12 HTT-Q103 induced, cytoprotection, ATP luminescence, 40 h; Potency, µM (doses to about 56.4 µM), usual class: activators; actives 0.14% (n = 230,000); further: nearly all actives have a fitted effect of over 45% in size
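Readout: ATPlite luminescence (ATP level). Model: stable PC12, inducible Htt exon1 Q103-GFP. Inducer: tebufenozide, 100 nM final. Compounds: dose series. No G418 in medium.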
HPGD block = qHTS Assay for Inhibitors of HPGD (15-Hydroxyprostaglandin Dehydrogenase); purified HPGD, NADH fluorescence kinetic, PGE2 substrate; Potency, µM, hits mostly inhibitors; actives 4.3% (n = 150,000); active means well fitted inhibition curve with a large enough effect, not every such curve was filed as active; inconclusive means small, poorly fitted or top-dose-only effect, or another doubt; inactive means no such curve, though single readings can be large or run the other way
Target sequence (P15428 whole entry, looked up): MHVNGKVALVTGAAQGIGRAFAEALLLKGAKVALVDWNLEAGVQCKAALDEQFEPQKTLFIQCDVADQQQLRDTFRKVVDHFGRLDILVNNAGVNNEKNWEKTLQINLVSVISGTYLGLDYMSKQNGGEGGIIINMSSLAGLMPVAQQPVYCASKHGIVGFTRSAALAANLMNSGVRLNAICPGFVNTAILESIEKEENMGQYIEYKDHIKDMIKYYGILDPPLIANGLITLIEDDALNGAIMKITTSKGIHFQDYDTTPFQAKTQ
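NADH formation kinetics: reaction with 30 uM PGE2 and 1 mM NAD+ (final), 20 nM enzyme, Tris-HCl pH 8 with Tween 20, after 15 min compound preincubation at room temperature. Fluorescence change, last versus first of five reads.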
Large screens that a line does not name were inactive. Sampled rows, rich in hits. Any-hit rate of the full collection: about 9%. Unless noted, the call rests on the fitted dose curve; in most records, active means well fitted curve in the direction sought with a large enough effect; inconclusive means small, poorly fitted or top-dose-only effect, or another doubt; inactive means no such curve, though single readings can be large; an effect the other way counts as inactive or inconclusive.

Cc1cc(C)nc(N/N=C2/CCCC/C2=C\c2ccccc2)n1	LMNA splice mod inconclusive, HttQ103 aggreg 4.5µM (no result: HPGD block)
C#CC[N+](C)(C)CC#Cc1ccc(Cl)cc1	LMNA splice mod inconclusive
CN(C1CCCCC1)S(=O)(=O)Cc1ccccc1	HPGD block 17.8µM
O=[N+]([O-])c1ccc(Nc2nc(NC3CCCCC3)nc(N3CCCC3)n2)cc1	HttQ103 aggreg inconclusive, ALDH1A1 inh 13µM (no result: LMNA splice mod, HPGD block)
COc1ccc(N2CC(C(=O)Nc3cccc(C)n3)CC2=O)cc1 (configuration not stated)	none (no result: LMNA splice mod, HPGD block)
N#Cc1cccc(NC(=O)CSc2ccc3c4c(cccc24)C(=O)c2ccccc2-3)c1	HttQ103 aggreg 7.9µM, ALDH1A1 inh 18µM
N#C/C(=N\Nc1ccc(S(=O)(=O)N2CCCCCC2)cc1)C(N)=S	ALDH1A1 inh 8.91µM (no result: LMNA splice mod, HttQ103 aggreg, HTT cytoprotect, HPGD block)
CCOc1ccccc1/C=N/NC(=O)c1cccc(S(=O)(=O)N(CC)CC)c1	HttQ103 aggreg inconclusive, ALDH1A1 inh inconclusive (no result: LMNA splice mod, HPGD block)
O=C(c1ccccc1)c1ccc(OCCn2cnc3ccccc3c2=O)cc1	HttQ103 aggreg inconclusive, ALDH1A1 inh inconclusive, HPGD block 4.5µM
O=C(NC(NC(=S)Nc1c(Cl)cccc1Cl)C(Cl)(Cl)Cl)c1cccc([N+](=O)[O-])c1 (configuration not stated)	LMNA splice mod inconclusive, ALDH1A1 inh 18µM (no result: HTT cytoprotect)
Cc1ccc(C(=O)Oc2oc(-c3ccccc3)nc2C=Nc2ccc(N(C)C)cc2)cc1	ALDH1A1 inh inconclusive
Nc1nc(NCc2ccco2)nc(Nc2cccc(F)c2)c1[N+](=O)[O-]	none (no result: Luc counter, HPGD block)
Cc1ccc(-c2csc3ncnc(Nc4ccc(N5CCOCC5)cc4)c23)cc1	HttQ103 aggreg inconclusive, ALDH1A1 inh inconclusive, HPGD block inconclusive
O=C(O)CCC(=O)N1CCN(c2cccc(Cl)c2)CC1	ALDH1A1 inh 28.2µM
COc1cc(C)c(S(=O)(=O)N2CCOCC2)cc1C	none
O=C(O)C1C2C=CC(O2)C1C(=O)NCc1ccccc1Br (configuration not stated)	LMNA splice mod inconclusive, ALDH1A1 inh 14µM
CCCc1cc(=O)[nH]c(SCc2nc(-c3ccccc3F)no2)n1	none (no result: Luc counter, HttQ103 aggreg, ALDH1A1 inh, HTT cytoprotect, HPGD block)
COc1ccc(C(C)=O)cc1CSc1ccccn1	ALDH1A1 inh inconclusive (no result: LMNA splice mod, Luc counter, HPGD block)
COc1ccc2c(c1)CCc1sc(NC(=O)c3ccco3)nc1-2	ALDH1A1 inh 22.4µM, HPGD block inconclusive
CCOc1ccc(NC(=O)c2ccc(N)cc2)cc1	none
COCCCNCC#CCOc1ccc(OC)cc1	LMNA splice mod inconclusive, ALDH1A1 inh 8.9µM (no result: HPGD block)
CCCc1cc(=O)[nH]c(SCc2ccccc2)n1	ALDH1A1 inh inconclusive, HPGD block 16µM
Cc1ccc(S(=O)(=O)N2CCN(C(=O)COc3ccc(NC(=O)c4ccco4)cc3)CC2)cc1	none
O=c1[nH]c(S)nc2sc3c(c12)CCCC3	HttQ103 aggreg inconclusive, ALDH1A1 inh 4.47µM (no result: LMNA splice mod, HPGD block)
N#Cc1ccccc1-c1nc(NCCN2CCOCC2)c2ccccc2n1	none (no result: Luc counter, HttQ103 aggreg, HPGD block)
Cn1ccnc1SCc1ccc([N+](=O)[O-])cc1	none
CCOC(=O)CNC(c1ccccc1)c1cc(Br)ccc1NC(=O)CCN1CCOCC1 (configuration not stated)	LMNA splice mod inconclusive, ALDH1A1 inh inconclusive, HPGD block 32µM
NC(=O)C1(N2CCCCC2)CCN(C(=O)CSc2nc3ccccc3s2)CC1	ALDH1A1 inh 25.1µM
COc1ccccc1NC(=O)N1CCN(c2cccc(C(F)(F)F)c2)CC1	LMNA splice mod inconclusive
CCOC(=O)c1[nH]c2c(c1-c1ccccc1)C(=O)CC(c1ccc(OC)c(OC)c1)C2 (configuration not stated)	LMNA splice mod inconclusive, ALDH1A1 inh 13µM (no result: HTT cytoprotect)
O=C1CCC(C(=O)NCc2ccc3c(c2)OCO3)N1 (configuration not stated)	none (no result: LMNA splice mod, HPGD block)
Nc1ncnc(Sc2ncccn2)c1[N+](=O)[O-]	LMNA splice mod inconclusive, HttQ103 aggreg 5.01µM (no result: HPGD block)
O=C1C(Cl)=C(Nc2ccccc2O)C(=O)N1CCc1ccccc1	ALDH1A1 inh 4µM, HPGD block 11µM
COCCNc1c(-c2ccc(OC)cc2)nc2ccc(Cl)cn12	none (no result: HttQ103 aggreg, HTT cytoprotect, HPGD block)
O=C(NC(=S)Nc1nc(-c2ccccc2)cs1)c1cncc(Br)c1	HttQ103 aggreg inconclusive
COc1ccc(/C=C(/C#N)C(=O)Nc2ccccc2C)cc1C(=O)O	none
COc1ccccc1/C=C/C1C(C(=O)OCC(C)C)=C(C)N=C2SCCC(=O)N21 (configuration not stated)	ALDH1A1 inh 22.4µM (no result: LMNA splice mod, HPGD block)
COc1ccc(Cl)cc1NC(=O)C1CCN(S(=O)(=O)c2ccc3c(c2)CC(C)N3C(C)=O)CC1 (configuration not stated)	none (no result: Luc counter, HttQ103 aggreg, ALDH1A1 inh, HTT cytoprotect, HPGD block)
Cc1ccc2cc(C=O)c(Cl)nc2c1	ALDH1A1 inh inconclusive (no result: LMNA splice mod, HPGD block)
Cc1ccc(S(=O)(=O)N2CCCOC2CNC(=O)C(=O)NCc2cccs2)cc1 (configuration not stated)	ALDH1A1 inh 11µM
O=c1c2cc(N3CCOCC3)ccc2[nH]c(=S)n1Cc1ccccn1	ALDH1A1 inh inconclusive, HPGD block inconclusive
Cc1ccc(/C=C/C(=O)N2CCc3ccccc32)o1	ALDH1A1 inh inconclusive, HPGD block inconclusive (no result: HTT cytoprotect)
CCn1c(C)nc2cc(C(=O)N/N=C/c3cccc(OC)c3O)ccc21	HttQ103 aggreg 2µM (no result: LMNA splice mod, HPGD block)
C=C(C)COc1ccc(-c2n[nH]c(C)c2-c2ccc(OC)cc2)c(O)c1	LMNA splice mod inconclusive, HttQ103 aggreg inconclusive, ALDH1A1 inh inconclusive
Cn1ncc(Br)c1C(=O)NC1C2CC3CC(C2)CC1C3 (configuration not stated)	LMNA splice mod inconclusive (no result: HTT cytoprotect)
CC(C(=O)O)N1C(=O)/C(=C/C=C/c2ccco2)SC1=S (configuration not stated)	HPGD block 16µM
Cc1cc(C)n2c(SCC(=O)Nc3ccc(F)cc3)nnc2n1	ALDH1A1 inh 14µM (no result: LMNA splice mod, Luc counter, HPGD block)
COc1ccc(C2C(=O)N(C3CCC(C)CC3)CC(=O)N2Cc2ccccc2Cl)cc1OC (configuration not stated)	none (no result: Luc counter, HttQ103 aggreg, ALDH1A1 inh, HTT cytoprotect, HPGD block)
CCN(CC)C(=O)C1CCCN(c2ccc([N+](=O)[O-])cc2)C1 (configuration not stated)	ALDH1A1 inh 20µM (no result: LMNA splice mod, HPGD block)

High-throughput results deposited in PubChem BioAssay by National Center for Advancing Translational Sciences (NCATS).
